Laboratory results from PubChem BioAssay AID1645853 (Buhrlage Lab, Dana-Farber Cancer Institute and Novartis …, 2021).
Among all 47,000 compounds or so, about 2,000 (4.3%) were called active. Rule as the data show it: active = inhibition above about 30%; inactive = the rest. The list comes from a sample in which actives are over-represented; it also holds similar structures and randomly drawn compounds.

target: Ubiquitin carboxyl-terminal hydrolase 8 (Homo sapiens) (UniProt P40818); test: blocks human USP8 ubiquitin-rhodamine cleavage (AID 1645853); conditions: purified USP8, Ub-rhodamine cleavage fluorescence, 30 min; at 20 µM; stronger effect = higher value
Sequence (P40818 whole entry, looked up): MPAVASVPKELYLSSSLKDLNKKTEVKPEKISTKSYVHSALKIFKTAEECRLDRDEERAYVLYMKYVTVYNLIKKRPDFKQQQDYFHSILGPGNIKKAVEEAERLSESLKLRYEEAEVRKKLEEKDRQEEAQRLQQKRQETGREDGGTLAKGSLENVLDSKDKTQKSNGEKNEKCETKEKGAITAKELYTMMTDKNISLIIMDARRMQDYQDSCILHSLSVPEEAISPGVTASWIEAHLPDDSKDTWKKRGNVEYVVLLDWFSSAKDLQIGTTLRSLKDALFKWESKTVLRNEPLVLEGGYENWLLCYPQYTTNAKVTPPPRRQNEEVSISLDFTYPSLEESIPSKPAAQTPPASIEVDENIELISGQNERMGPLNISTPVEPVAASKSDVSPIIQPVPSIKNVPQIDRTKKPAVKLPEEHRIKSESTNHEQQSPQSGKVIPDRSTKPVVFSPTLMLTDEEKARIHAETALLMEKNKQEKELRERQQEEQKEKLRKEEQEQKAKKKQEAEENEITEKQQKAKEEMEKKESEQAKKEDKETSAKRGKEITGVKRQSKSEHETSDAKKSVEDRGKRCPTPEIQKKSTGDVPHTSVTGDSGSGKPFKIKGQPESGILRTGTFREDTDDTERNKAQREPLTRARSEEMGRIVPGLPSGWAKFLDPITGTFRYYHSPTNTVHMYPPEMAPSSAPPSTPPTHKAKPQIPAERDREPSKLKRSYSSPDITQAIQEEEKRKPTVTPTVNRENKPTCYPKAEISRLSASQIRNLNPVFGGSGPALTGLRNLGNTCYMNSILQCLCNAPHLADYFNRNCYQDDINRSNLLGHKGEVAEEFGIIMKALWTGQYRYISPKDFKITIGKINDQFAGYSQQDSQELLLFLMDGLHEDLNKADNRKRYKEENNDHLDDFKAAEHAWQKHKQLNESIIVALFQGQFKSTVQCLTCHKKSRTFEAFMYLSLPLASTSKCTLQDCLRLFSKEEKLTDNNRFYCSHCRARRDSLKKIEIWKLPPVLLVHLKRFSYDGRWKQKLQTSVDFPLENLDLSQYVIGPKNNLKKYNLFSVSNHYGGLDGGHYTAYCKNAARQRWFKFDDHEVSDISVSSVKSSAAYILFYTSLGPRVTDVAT

inhibition, active:
Cc1nn(CC(=O)c2cc(C)n(-c3ccc4c(c3)OCO4)c2C)c(C)c1[N+](=O)[O-] 58.8%
Cn1cc(-c2nc(C(=O)Nc3ccc(F)cc3)cs2)c2cccnc21 30.4%
COc1ccc(-c2noc(-c3ccc(N(C)Cc4ccco4)nn3)n2)cc1 35.7%
O=C(Cn1cccc(-c2nc(-c3ccccc3)no2)c1=O)Nc1ccccc1F 90.4%
COc1ccccc1CNC(=O)c1c(O)c2cccnc2n(-c2ccccc2)c1=O 80.6%
CCOC(=O)c1cc2c(ccn2C)n1CC(=O)Nc1ccc2c(c1)OCCO2 32.8%
COc1cc(Cl)c(NC(=O)c2cc(-c3ccccn3)n[nH]2)c(OC)c1 49.3%
COc1ccc(CC(=O)Nc2ccc3c(c2)CN(C(=O)c2ccco2)CC3)cc1 33.2%
COc1cccc(-n2c(=O)c(C(=O)NC(C)c3ccccc3)c(O)c3cccnc32)c1 (stereo unspecified) 81.5%
CCOc1ccc(-c2noc(-c3nn(-c4cccc(OC)c4)ccc3=O)n2)cc1 81.8%
CC1CCN(c2nc(F)c3c(c2F)S(=O)(=O)CCN3Cc2cccnc2)CC1 85.2%
O=S(=O)(Cc1nnc(-c2cc(Cl)cc(Cl)c2)o1)c1ccc(Cl)cc1 45.6%

inhibition, inactive:
CCN1CCn2c(-c3cnn(C)c3)cnc2C12CCN(S(=O)(=O)CC(C)C)CC2 -29.1%
O=S(=O)(c1ccccc1)n1nc(-c2cccnc2)nc1NCc1ccc(Cl)cc1 3.57%
CCN1C(=O)CCC12CCCN(S(=O)(=O)c1cccc(C)c1)CC2 (stereo unspecified) -101%
Fc1ccc(-n2cc(-c3ccccc3)c3c(NCc4ccco4)ncnc32)cc1 5.27%
Cc1nn(-c2ccccc2)c2[nH]c(=O)c(C#N)c(-c3ccco3)c12 10.2%
CCN(CC)c1nc2ccccc2nc1C(=O)Nc1ccc(N2CCOCC2)cc1 -1.27%
COc1ccccc1CNC(=O)c1ccccc1N1C(=O)[C@@H]2Cc3c([nH]c4ccccc34)C(C)N2C1=O (stereo partly specified) -25.4%
O=C(NCCc1cccnc1)c1ccn(-c2ccc3ccccn23)n1 -25.8%
O=C(NCCc1ccccc1)c1cc2c(s1)CS(=O)(=O)C2 3.17%
CCc1ccc(C(=O)N2CCN(c3nnc4ccccn34)CC2)cc1 -1.4%
CCN1CCN(c2ccc(NC(=O)C3CCCCC3)cn2)C1=O 1.18%
Cc1[nH]c(C)c(S(=O)(=O)NC2CC2)c1-c1nc(C2CC2)no1 -17.3%
Cc1nn(-c2ccccc2)c(C)c1S(=O)(=O)N1CCN(c2ccccn2)CC1 -28.5%
Cc1cccc(NC(=O)Cn2c(C)ccc(NC(=O)Nc3cccc(C)c3)c2=O)c1 26.5%
CNc1nc(C2CCCN(C(C)=O)C2)nc2c1CCN(C(=O)c1oc3ccccc3c1C)C2 (stereo unspecified) -2.25%
c1cnc(Nc2cnc(C3CCCN(Cc4cnc[nH]4)C3)cn2)cn1 (stereo unspecified) -10.5%
CC(C)(C)C(=O)Cn1c(=O)n(Cc2ccco2)c(=O)c2ccccc21 -0.0891%
CC(C)(C)n1nc(C2CC2)c(Br)c1NC(=O)c1ccccc1F 20.5%
CC(CS(=O)(=O)c1ccc2c(c1)NC(=O)CCS2)C(=O)N1CCc2ccccc21 (stereo unspecified) -14%
O=S1(=O)c2ccccc2O[C@H]2CCN(c3ncccn3)CC[C@@H]2N1Cc1cccnc1 -15.4%
Cc1ccnc(C2CN(C(=O)CCn3cnc4ccccc43)CCO2)n1 (stereo unspecified) 19.3%
O=C1NCCCCC1NS(=O)(=O)c1ccc2c(c1)OCCCO2 (stereo unspecified) -2.35%
O=C(Cn1cncn1)N1CCN(C(c2ccccc2)c2ccccc2)CC1 -4.21%
COc1ccc(C(=O)NCC(c2cccnc2)S(=O)(=O)c2ccc(C)cc2)cc1OC (stereo unspecified) -8.69%
CC(C)c1ccc(OCC(=O)NCc2nnnn2-c2ccc(Cl)cc2)cc1 4.83%
CCC(=O)c1ccc(OCC(=O)Nc2ccc3nc(C)sc3c2)cc1 -13%
O=C1c2ccccc2-c2nnc(-c3ccc(Oc4ccccc4)cc3)cc21 14.8%
CCOC(=O)c1cc2c(ccn2C)n1CC(=O)N1CCC(C)CC1 -57.3%
COc1ccc(CC(=O)Nc2cnc(-c3ccccc3)nc2)cc1 -7.3%
COc1cccc(C2C(C(=O)Nc3ccccc3C)=C(C)Nc3ncnn32)c1OCc1ccccc1 (stereo unspecified) -22.6%
Cc1cccc(CNC(=O)CN2C(=O)C3CCCN3C(=O)c3cccc(C)c32)c1 (stereo unspecified) 5.77%
COc1ccc(CNC(=O)CSc2nnc3c4ccccc4nc(-c4ccco4)n23)cc1 -1.03%
COc1ccc(-c2ocnc2C(=O)NCc2ccc(OC)c(OC)c2)cc1 3.07%
COc1cc(CN2CCCC(c3ncc(Cl)cc3S(C)(=O)=O)C2)cc(OC)c1 (stereo unspecified) -1.79%
Cn1cc(-c2nc(CN3CCCC3Cn3cccn3)cs2)cn1 (stereo unspecified) -48.6%
COc1cccc(CCC(=O)N2CCN(c3cc(C)n4cnnc4n3)CC2)c1 -8.31%
COc1ccc(NC(=O)c2ccnc(Nc3ccc(OC)cc3)c2)cc1 25.4%
COc1ccc(CCNC(=O)CCCn2c(=O)c3ccccc3n(CC(=O)OCc3ccccc3)c2=O)cc1OC 1.77%
CN(C)[C@@H]1CN(S(=O)(=O)N2CCOCC2)C[C@H]1O 11.8%
O=C(C1CCCCC1)N1CCN(c2ncnc3c2nnn3Cc2ccccc2)CC1 6.37%
CN1CCCN(C(=O)c2cc(-c3ccn(C)n3)n3ccccc23)CC1 -22.2%
CC1(C)CCC2(C(=O)O)CC[C@]3(C)C(=CC[C@@H]4[C@@]5(C)CCC(O)C(C)(C)[C@@H]5CC[C@]43C)C2C1 (stereo partly specified) 4.43%
Cc1cc(NC(=O)CSc2nccn2-c2ccc([N+](=O)[O-])cc2)no1 -89.6%
Cc1cc(C)cc(C(=O)N2CCN(c3nnc4ccccn34)CC2)c1 -9.4%
